Data published in the supplement of paper PMC9262897, “Low-cost anti-mycobacterial drug discovery using engineered E. coli” (Nature Communications, 2022).
Counter-ions that a name gives are not always drawn. ± gives the standard deviation of the averaged measurements.

What was measured:
Assay in all cases: growth (OD600 after 10 h); higher = more growth (less inhibition)
[1] = test system: E. coli TESEC Alr+ wild-type control; settings: compound 0.1 mM; raw OD600 reference: median of DMSO wells 0.241, cell-free background 0.041
Experimental: (§1)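 TESEC Mtb Alr E. coli, or the Alr+ wild-type control, in 384-well plates with Prestwick library compounds at 0.1 mM and 1% DMSO, across arabinose induction levels of 1E3 to 1E7 nM. Growth is read as OD600 after 10 h at 37 °C in triplicate biological replicates.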

E. coli TESEC Mtb Alr [2] = settings: compound 0.1 mM
Experimental: as §1

E. coli TESEC Mtb Asd = settings: compound 0.1 mM
Experimental: (§2)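 TESEC E. coli strains in which the native enzyme is deleted and replaced by arabinose-inducible Mtb Asd, DapB, CysH or TrpD, each grown in its selective medium. Strains were screened against the Prestwick library at 0.1 mM and 1% DMSO in 384-well format at low and high arabinose induction. Growth is read as OD600 after 10 h in triplicate.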

E. coli TESEC Mtb DapB = settings: compound 0.1 mM
Experimental: as §2

[3] = test system: E. coli TESEC Alr+ wild-type control; settings: compound 0.1 mM; raw OD600 reference: median of DMSO wells 0.49, cell-free background 0.052
Experimental: (§3)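 TESEC Mtb Alr E. coli (ΔaraC ΔtolC ΔentC Δalr ΔdadX, arabinose-inducible Mtb Alr) or the Alr+ wild-type control strain, grown in defined M9-fructose medium without D-alanine in 96-well plates with Prestwick library compounds at 0.1 mM and 1% DMSO. Low Alr induction is 0.1 µM arabinose and high induction is 10 mM arabinose.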

E. coli TESEC Mtb Alr [4] = settings: compound 0.1 mM; remark: listed apart in the source
Experimental: as §3

[5] = arabinose 1000 nM, raw OD600 reference: median of DMSO wells 0.294, cell-free background 0.041
[6] = arabinose 10000 nM, raw OD600 reference: median of DMSO wells 0.264, cell-free background 0.041
[7] = arabinose 100000 nM, raw OD600 reference: median of DMSO wells 0.201, cell-free background 0.041
[8] = arabinose 1000000 nM, raw OD600 reference: median of DMSO wells 0.193, cell-free background 0.041
[9] = arabinose 10000000 nM, raw OD600 reference: median of DMSO wells 0.146, cell-free background 0.041
[10] = arabinose induction (level): High, raw OD600 reference: median of DMSO wells 0.331, cell-free background 0.041
[11] = arabinose induction (level): Low, raw OD600 reference: median of DMSO wells 0.417, cell-free background 0.041
[12] = arabinose induction (level): High, raw OD600 reference: median of DMSO wells […], cell-free background 0.041
[13] = arabinose induction (level): Low, raw OD600 reference: median of DMSO wells 0.227, cell-free background 0.041
[14] = arabinose 100 nM, raw OD600 reference: median of DMSO wells 0.413, cell-free background 0.052
[15] = arabinose 10000000 nM, raw OD600 reference: median of DMSO wells […], cell-free background 0.052

Row | SMILES | growth [1] | growth (E. coli TESEC Mtb Alr [2]; [5]) | growth (E. coli TESEC Mtb Alr [2]; [6]) | growth (E. coli TESEC Mtb Alr [2]; [7]) | growth (E. coli TESEC Mtb Alr [2]; [8]) | growth (E. coli TESEC Mtb Alr [2]; [9]) | growth (E. coli TESEC Mtb Asd; [10]) | growth (E. coli TESEC Mtb Asd; [11]) | growth (E. coli TESEC Mtb DapB; [12]) | growth (E. coli TESEC Mtb DapB; [13]) | growth [3] | growth (E. coli TESEC Mtb Alr [4]; [14]) | growth (E. coli TESEC Mtb Alr [4]; [15])
1 | COc1ccc(-c2ccc3cc(C(=O)O)ccc3c2)cc1C12CC3CC(CC(C3)C1)C2 [Adapalene] | 0.2339 ± 0.00031 | 0.282 ± 0.014 | 0.26 ± 0.0041 | 0.185 ± 0.013 | 0.223 ± 0.016 | 0.125 ± 0.0023 | 0.231 ± 0.0037 | 0.298 ± 0.079 | 0.193 ± 0.013 | 0.249 ± 0.028 | 0.483 ± 0.01 | 0.435 ± 0.014 | 0.402 ± 0.085
2 | N=C(N)NCCN1CCCCCCC1 [Guanethidine sulfate] | 0.255 ± 0.0095 | 0.298 ± 0.027 | 0.266 ± 0.0054 | 0.24 ± 0.012 | 0.173 ± 0.011 | 0.168 ± 0.011 | 0.291 ± 0.094 | 0.366 ± 0.069 | 0.205 ± 0.0096 | 0.247 ± 0.008 | 0.468 ± 0.04 | 0.419 ± 0.008 | 0.384 ± 0.015
3 | CC(=O)[C@H]1CC[C@H]2[C@@H]3CC=C4C[C@@H](O)CC[C@]4(C)[C@H]3CC[C@]12C [Pregnenolone] | 0.166 ± 0.0078 | 0.235 ± 0.015 | 0.239 ± 0.016 | 0.173 ± 0.029 | 0.136 ± 0.0035 | 0.159 ± 0.0019 | 0.168 ± 0.026 | 0.343 ± 0.034 | 0.191 ± 0.0035 | 0.184 ± 0.009 | 0.458 ± 0.0056 | 0.398 ± 0.0084 | 0.2327 ± 0.0018
4 | CN(C)CCC(c1ccccc1)c1ccccn1 (stereo not drawn) [Pheniramine maleate] | 0.241 ± 0.014 | 0.289 ± 0.0087 | 0.242 ± 0.0091 | 0.191 ± 0.0028 | 0.162 ± 0.0033 | 0.14 ± 0.0047 | 0.248 ± 0.064 | 0.408 ± 0.014 | 0.201 ± 0.022 | 0.213 ± 0.019 | 0.455 ± 0.059 | 0.41 ± 0.006 | 0.345 ± 0.015
5 | CCCNCC(O)COc1ccccc1C(=O)CCc1ccccc1 (stereo not drawn) [Propafenone hydrochloride] | 0.201 ± 0.0092 | 0.241 ± 0.019 | 0.281 ± 0.012 | 0.176 ± 0.015 | 0.124 ± 0.0027 | 0.155 ± 0.006 | 0.144 ± 0.007 | 0.345 ± 0.02 | 0.173 ± 0.01 | 0.185 ± 0.015 | 0.452 ± 0.022 | 0.412 ± 0.009 | 0.285 ± 0.0058
6 | O=C(O)c1cn(-c2ccc(F)cc2)c2cc(N3CCNCC3)c(F)cc2c1=O [Sarafloxacin] | 0.0422 ± 0.00026 | 0.0454 ± 0.0031 | 0.0399 ± 0.0003 | 0.04133 ± 0.00015 | 0.0405 ± 0.0013 | 0.0412 ± 0.0021 | 0.0475 ± 0.0021 | 0.047 ± 0.0013 | 0.0494 ± 0.00055 | 0.0482 ± 0.00017 | 0.0534 ± 0.00044 | 0.0545 ± 0.00093 | 0.0532 ± 0.0002
7 | COc1ccc2cc([C@H](C)C(=O)O)ccc2c1 [Naproxen] | 0.26 ± 0.0081 | 0.265 ± 0.029 | 0.249 ± 0.014 | 0.187 ± 0.012 | 0.168 ± 0.0019 | 0.132 ± 0.0043 | 0.247 ± 0.028 | 0.426 ± 0.063 | 0.18 ± 0.062 | 0.217 ± 0.027 | 0.5599 ± 0.0025 | 0.42 ± 0.0057 | 0.293 ± 0.019
8 | C[C@H]1[C@H](NC(=O)/C(=N\OC(C)(C)C(=O)O)c2csc(N)n2)C(=O)N1S(=O)(=O)O [Aztreonam] | 0.161 ± 0.011 | 0.0624 ± 0.0045 | 0.0463 ± 0.0008 | 0.136 ± 0.014 | 0.177 ± 0.005 | 0.172 ± 0.0037 | 0.161 ± 0.009 | 0.11 ± 0.0038 | 0.188 ± 0.0055 | 0.186 ± 0.026 | 0.385 ± 0.016 | 0.0511 ± 0.0047 | 0.277 ± 0.016
9 | Cn1c(=O)c2c(ncn2CC(O)CO)n(C)c1=O (stereo not drawn) [Diprophylline] | 0.253 ± 0.0057 | 0.271 ± 0.026 | 0.249 ± 0.013 | 0.197 ± 0.018 | 0.182 ± 0.0025 | 0.138 ± 0.0093 | 0.367 ± 0.021 | 0.452 ± 0.052 | 0.206 ± 0.0061 | 0.24 ± 0.017 | 0.45 ± 0.05 | 0.421 ± 0.0097 | 0.313 ± 0.057
10 | CC=CC(=O)N(CC)c1ccccc1C [Crotamiton] | 0.242 ± 0.01 | 0.329 ± 0.028 | 0.269 ± 0.014 | 0.236 ± 0.014 | 0.181 ± 0.0031 | 0.158 ± 0.017 | 0.473 ± 0.015 | 0.467 ± 0.02 | 0.236 ± 0.053 | 0.235 ± 0.03 | 0.489 ± 0.022 | 0.4 ± 0.02 | 0.32 ± 0.0055
11 | COc1ccccc1N1CCN(CCCCNC(=O)c2ccc3ccccc3c2)CC1 | 0.149 ± 0.0027 | 0.179 ± 0.013 | 0.2704 ± 0.0024 | 0.195 ± 0.019 | 0.124 ± 0.0029 | 0.182 ± 0.0013 | 0.156 ± 0.0093 | 0.265 ± 0.013 | 0.188 ± 0.017 | 0.2 ± 0.012 | 0.374 ± 0.0092 | 0.398 ± 0.0097 | 0.181 ± 0.024
12 | COc1ccc(-c2cc(=S)ss2)cc1 [Anethole-trithione] | 0.182 ± 0.013 | 0.232 ± 0.008 | 0.218 ± 0.019 | 0.18 ± 0.0053 | 0.12 ± 0.026 | 0.168 ± 0.0049 | 0.211 ± 0.018 | 0.263 ± 0.022 | 0.193 ± 0.0052 | 0.218 ± 0.011 | 0.616 ± 0.027 | 0.4304 ± 0.0029 | 0.369 ± 0.019
13 | Cc1c(OCC(F)(F)F)ccnc1C[S+]([O-])c1nc2ccccc2[nH]1 (stereo not drawn) [Lansoprazole] | 0.131 ± 0.0017 | 0.164 ± 0.0045 | 0.242 ± 0.01 | 0.132 ± 0.0025 | 0.094 ± 0.0041 | 0.14 ± 0.0041 | 0.236 ± 0.024 | 0.191 ± 0.0085 | 0.175 ± 0.0097 | 0.203 ± 0.02 | 0.377 ± 0.011 | 0.363 ± 0.035 | 0.163 ± 0.025
14 | CC1CNc2c(cccc2S(=O)(=O)N[C@@H](CCCNC(=N)N)C(=O)N2CC[C@@H](C)C[C@@H]2C(=O)O)C1 (stereo partly drawn) [Argatroban] | 0.211 ± 0.0062 | 0.288 ± 0.0078 | 0.257 ± 0.0085 | 0.222 ± 0.014 | 0.182 ± 0.012 | 0.144 ± 0.0053 | 0.348 ± 0.096 | 0.395 ± 0.048 | 0.181 ± 0.0099 | 0.197 ± 0.016 | 0.429 ± 0.019 | 0.404 ± 0.011 | 0.369 ± 0.016
15 | CC(=O)N[C@@H](CS)C(=O)O [Acetylcysteine] | 0.2422 ± 0.0011 | 0.298 ± 0.0096 | 0.2731 ± 0.0017 | 0.203 ± 0.019 | 0.21 ± 0.012 | 0.142 ± 0.0051 | 0.437 ± 0.059 | 0.393 ± 0.017 | 0.196 ± 0.014 | 0.232 ± 0.053 | 0.475 ± 0.06 | 0.4122 ± 0.0033 | 0.344 ± 0.0049
16 | CC[C@@H]1C(=O)OC[C@@H]1Cc1cncn1C [Pilocarpine nitrate] | 0.231 ± 0.0064 | 0.247 ± 0.037 | 0.244 ± 0.011 | 0.204 ± 0.032 | 0.18 ± 0.0025 | 0.145 ± 0.0063 | 0.222 ± 0.012 | 0.279 ± 0.044 | 0.199 ± 0.016 | 0.222 ± 0.023 | 0.674 ± 0.05 | 0.391 ± 0.0052 | 0.319 ± 0.044
